# Laboratory results from PubChem BioAssay AID1159580 (chemical genetic matrix, 2015).
# Among all 5,500 compounds or so, about 2,000 (36%) were called active. Roughly 18% stayed inconclusive and do not appear here. The list shows a part of the results. A number with no mark means an inactive call. Cut-off read from the data, not from the text of the source: active = normalized growth mostly below about 0.91 (no sharp cut-off); inconclusive = no clear call, values can overlap the other calls; inactive = mostly above about 0.92.
# Test: chemical genetic growth profiling, strain panel (AID 1159580);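 note: tested at 20 µM; growth read once vehicle control cultures reached saturation at 30 °C; 1 = growth at the plate median or of vehicle wells; lower values mean less growth of the strain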
# Conditions: growth OD
# [1] = S. cerevisiae deletion strains, locus YDL101C, strain DUN1, hits give low values
# [2] = S. cerevisiae deletion strains, locus YHR030C, strain SLT2, hits give low values
# [3] = S. cerevisiae deletion strains, locus YAL013W, strain DEP1, hits give low values
# [4] = S. cerevisiae deletion strains, locus YMR263W, strain SAP30, hits give low values
# [5] = S. cerevisiae deletion strains, locus YNL153C, strain GIM3, hits give low values
# [6] = S. cerevisiae deletion strains, locus YNL322C, strain KRE1, hits give low values
# [7] = S. cerevisiae deletion strains, locus YPL241C, strain CIN2, hits give low values
smiles,measurement,setting,value
N#CC(C#N)=Cc1ccc(-c2ccccc2C(F)(F)F)o1,normalized growth,"S. cerevisiae deletion strains, locus YAR019C, strain CDC15, hits give low values",0.947
same,normalized growth,"S. cerevisiae deletion strains, locus YBL105C, strain PKC1, hits give low values",0.946
same,normalized growth,"S. cerevisiae deletion strains, locus YBR135W, strain CKS1, hits give low values",0.947
same,normalized growth,"S. cerevisiae deletion strains, locus YBR136W, strain MEC1, hits give low values",0.947
same,normalized growth,"S. cerevisiae deletion strains, locus YBR160W, strain CDC28, hits give low values",0.95
same,normalized growth,"S. cerevisiae deletion strains, locus YDL017W, strain CDC7, hits give low values",0.947
same,normalized growth,"S. cerevisiae deletion strains, locus YDL028C, strain MPS1, hits give low values",0.954
same,normalized growth,[1],0.925
same,normalized growth,"S. cerevisiae deletion strains, locus YDL108W, strain KIN28, hits give low values",0.953
same,normalized growth,"S. cerevisiae deletion strains, locus YDL132W, strain cdc53, hits give low values",0.947
same,normalized growth,"S. cerevisiae deletion strains, locus YDL214C, strain PRR2, hits give low values",0.901
same,normalized growth,"S. cerevisiae deletion strains, locus YDR052C, strain DBF4, hits give low values",0.957
same,normalized growth,"S. cerevisiae deletion strains, locus YDR054C, strain cdc34, hits give low values",0.94
same,normalized growth,"S. cerevisiae deletion strains, locus YDR226W, strain ADK1, hits give low values",0.943
same,normalized growth,"S. cerevisiae deletion strains, locus YDR477W, strain SNF1, hits give low values",0.913
same,normalized growth,"S. cerevisiae deletion strains, locus YER123W, strain YCK3, hits give low values",0.876
same,normalized growth,"S. cerevisiae deletion strains, locus YER133W, strain GLC7, hits give low values",0.925
same,normalized growth,"S. cerevisiae deletion strains, locus YFL009W, strain cdc4, hits give low values",0.94
same,normalized growth,"S. cerevisiae deletion strains, locus YFL029C, strain CAK1, hits give low values",0.945
same,normalized growth,"S. cerevisiae deletion strains, locus YFR003C, strain YPI1, hits give low values",0.944
same,normalized growth,"S. cerevisiae deletion strains, locus YFR019W, strain FAB1, hits give low values",0.898
same,normalized growth,"S. cerevisiae deletion strains, locus YFR028C, strain CDC14, hits give low values",0.94
same,normalized growth,"S. cerevisiae deletion strains, locus YGR040W, strain KSS1, hits give low values",0.903
same,normalized growth,"S. cerevisiae deletion strains, locus YGR052W, strain FMP48, hits give low values",0.871
same,normalized growth,"S. cerevisiae deletion strains, locus YGR092W, strain DBF2, hits give low values",0.783
same,normalized growth,[2],0.875
same,normalized growth,"S. cerevisiae deletion strains, locus YHR079C, strain IRE1, hits give low values",0.905
same,normalized growth,"S. cerevisiae deletion strains, locus YHR082C, strain KSP1, hits give low values",0.906
same,normalized growth,"S. cerevisiae deletion strains, locus YHR205W, strain SCH9, hits give low values",0.784
same,normalized growth,"S. cerevisiae deletion strains, locus YIL147C, strain SLN1, hits give low values",0.948
same,normalized growth,"S. cerevisiae deletion strains, locus YJL095W, strain BCK1, hits give low values",0.838
same,normalized growth,"S. cerevisiae deletion strains, locus YJL128C, strain PBS2, hits give low values",0.866
same,normalized growth,"S. cerevisiae deletion strains, locus YJL157C, strain FAR1, hits give low values",0.907
same,normalized growth,"S. cerevisiae deletion strains, locus YJR016C, strain ILV3, hits give low values",0.95
same,normalized growth,"S. cerevisiae deletion strains, locus YJR066W, strain TOR1 (second series), hits give low values",0.873
same,normalized growth,"S. cerevisiae deletion strains, locus YJR066W, strain TOR1, hits give low values",0.893
same,normalized growth,"S. cerevisiae deletion strains, locus YKL048C, strain ELM1, hits give low values",0.899
same,normalized growth,"S. cerevisiae deletion strains, locus YKL067W, strain YNK1, hits give low values",0.89
same,normalized growth,"S. cerevisiae deletion strains, locus YKL101W, strain HSL1, hits give low values",0.873
same,normalized growth,"S. cerevisiae deletion strains, locus YKL193C, strain SDS22, hits give low values",0.942
same,normalized growth,"S. cerevisiae deletion strains, locus YKL203C, strain TOR2, hits give low values",0.931
same,normalized growth,"S. cerevisiae deletion strains, locus YLR113W, strain HOG1, hits give low values",0.758 (active)
same,normalized growth,"S. cerevisiae deletion strains, locus YLR133W, strain CKI1, hits give low values",0.891
same,normalized growth,"S. cerevisiae deletion strains, locus YLR403W, strain SFP1, hits give low values",0.848
same,normalized growth,"S. cerevisiae deletion strains, locus YML070W, strain DAK1, hits give low values",0.894
same,normalized growth,"S. cerevisiae deletion strains, locus YMR001C, strain CDC5, hits give low values",0.94
same,normalized growth,"S. cerevisiae deletion strains, locus YMR205C, strain PFK2 (second series), hits give low values",0.899
same,normalized growth,"S. cerevisiae deletion strains, locus YMR277W, strain FCP1, hits give low values",0.935
same,normalized growth,"S. cerevisiae deletion strains, locus YNL006W, strain LST8, hits give low values",0.949
same,normalized growth,"S. cerevisiae deletion strains, locus YNL020C, strain ARK1, hits give low values",0.892
same,normalized growth,"S. cerevisiae deletion strains, locus YNL161W, strain CBK1, hits give low values",0.941
same,normalized growth,"S. cerevisiae deletion strains, locus YNL183C, strain NPR1, hits give low values",0.864
same,normalized growth,"S. cerevisiae deletion strains, locus YNL207W, strain RIO2, hits give low values",0.943
same,normalized growth,"S. cerevisiae deletion strains, locus YNL222W, strain SSU72, hits give low values",0.951
same,normalized growth,"S. cerevisiae deletion strains, locus YNL307C, strain MCK1 (second series), hits give low values",0.788
same,normalized growth,"S. cerevisiae deletion strains, locus YOL078W, strain AVO1, hits give low values",0.939
same,normalized growth,"S. cerevisiae deletion strains, locus YOL136C, strain PFK27, hits give low values",0.851
same,normalized growth,"S. cerevisiae deletion strains, locus YOR061W, strain CKA2, hits give low values",0.907
same,normalized growth,"S. cerevisiae deletion strains, locus YOR119C, strain RIO1, hits give low values",0.964
same,normalized growth,"S. cerevisiae deletion strains, locus YOR231W, strain MKK1, hits give low values",0.87
same,normalized growth,"S. cerevisiae deletion strains, locus YOR329C, strain SCD5, hits give low values",0.944
same,normalized growth,"S. cerevisiae deletion strains, locus YPL031C, strain PHO85, hits give low values",0.895
same,normalized growth,"S. cerevisiae deletion strains, locus YPL153C, strain RAD53, hits give low values",0.907
same,normalized growth,"S. cerevisiae deletion strains, locus YPL204W, strain HRR25, hits give low values",0.88
same,normalized growth,"S. cerevisiae deletion strains, locus YPL209C, strain IPL1, hits give low values",0.947
same,normalized growth,"S. cerevisiae deletion strains, locus YPL256C, strain CLN2, hits give low values",0.929
same,normalized growth,"S. cerevisiae deletion strains, locus YPR025C, strain CCL1, hits give low values",0.948
same,normalized growth,"S. cerevisiae deletion strains, locus YPR106W, strain ISR1, hits give low values",0.938
same,normalized growth,"S. cerevisiae deletion strains, locus YPR111W, strain DBF20, hits give low values",0.916
same,normalized growth,"S. cerevisiae deletion strains, strain NNK1, hits give low values",0.922
same,normalized growth,"S. cerevisiae deletion strains, strain TSCII, hits give low values",0.935
N#CC(C#N)=Cc1ccc(-c2cc(C(F)(F)F)ccc2Cl)o1,normalized growth,[3],1.01
same,normalized growth,"S. cerevisiae deletion strains, locus YBR229C, strain ROT2, hits give low values",1.01
same,normalized growth,[1],1.03
same,normalized growth,"S. cerevisiae deletion strains, locus YDR150W, strain NUM1, hits give low values",0.993
same,normalized growth,"S. cerevisiae deletion strains, locus YEL061C, strain CIN8, hits give low values",0.997
same,normalized growth,"S. cerevisiae deletion strains, locus YGR078C, strain PAC10, hits give low values",1.01
same,normalized growth,[2],0.819
same,normalized growth,"S. cerevisiae deletion strains, locus YHR087W, strain rtc3, hits give low values",1.02
same,normalized growth,"S. cerevisiae deletion strains, locus YJL187C, strain SWE1, hits give low values",0.997
same,normalized growth,"S. cerevisiae deletion strains, locus YJR043C, strain POL32, hits give low values",0.989
same,normalized growth,"S. cerevisiae deletion strains, locus YJR075W, strain HOC1, hits give low values",0.987
same,normalized growth,"S. cerevisiae deletion strains, locus YLR039C, strain RIC1, hits give low values",0.844
same,normalized growth,"S. cerevisiae deletion strains, locus YLR058C, strain SHM2 (second series), hits give low values",0.99
same,normalized growth,"S. cerevisiae deletion strains, locus YLR085C, strain ARP6, hits give low values",0.797
same,normalized growth,"S. cerevisiae deletion strains, locus YLR262C, strain YPT6, hits give low values",0.913
same,normalized growth,"S. cerevisiae deletion strains, locus YML094W, strain GIM5, hits give low values",1.08
same,normalized growth,"S. cerevisiae deletion strains, locus YMR219W, strain ESC1, hits give low values",0.996
same,normalized growth,[4],0.97
same,normalized growth,"S. cerevisiae deletion strains, locus YMR307W, strain GAS1, hits give low values",0.786
same,normalized growth,[5],1.02
same,normalized growth,"S. cerevisiae deletion strains, locus YNL298W, strain CLA4 (second series), hits give low values",0.923
same,normalized growth,[6],0.986
same,normalized growth,"S. cerevisiae deletion strains, locus YNR030W, strain Alg12, hits give low values",0.962
same,normalized growth,"S. cerevisiae deletion strains, locus YPL055C, strain LGE1, hits give low values",1.01
same,normalized growth,[7],0.899
same,normalized growth,"S. cerevisiae deletion strains, locus YPR135W, strain CTF4, hits give low values",0.944
same,normalized growth,"S. cerevisiae strains, strain wild type, hits give low values",0.959
CO/N=C(/C(=O)N[C@@H]1C(=O)N2C(C(=O)O)=C(COC(C)=O)CS[C@H]12)c1csc(N)n1,normalized growth,[3],1.01
same,normalized growth,"S. cerevisiae deletion strains, locus YAL040C, strain CLN3, hits give low values",1.02
same,normalized growth,"S. cerevisiae deletion strains, locus YDR363W, strain ESC2, hits give low values",1.01
same,normalized growth,"S. cerevisiae deletion strains, locus YER002W, strain NOP16, hits give low values",0.983
same,normalized growth,"S. cerevisiae deletion strains, locus YGR229C, strain SMI1, hits give low values",1
same,normalized growth,[4],0.965
same,normalized growth,[5],1.07
same,normalized growth,"S. cerevisiae deletion strains, locus YNL175C, strain NOP13, hits give low values",1.01
same,normalized growth,"S. cerevisiae deletion strains, locus YNL197C, strain WHI3, hits give low values",1.01
same,normalized growth,"S. cerevisiae deletion strains, locus YNL224C, strain SQS1, hits give low values",0.99
same,normalized growth,[6],0.985
same,normalized growth,"S. cerevisiae deletion strains, locus YOR083W, strain WHI5 (second series), hits give low values",0.978
same,normalized growth,[7],1
